Values joined by “and” are separate entries in the source; they are usually repeats but may differ in a detail not shown here. Equal values may be shown once. Where a name gives a salt, the structure may show the parent alone.
Tests used:
Assay in all cases: cell viability relative to vehicle control; higher = less cytotoxic
Details in all cases: 10 µM
K562 = tested on: K562
Procedure, shortened: (§1)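 CRISPR-edited mutant clones and isogenic wild-type clones from four leukaemia lines were screened against Selleck bioactive, kinase and epigenetic probe libraries, with identity-inconsistent compounds excluded. Each compound was acoustically dispensed at a single 10 µM dose into 384-well plates holding 2000 cells in 50 µL medium per well. After 48 h the supernatant was removed and CellTiter-Glo luminescence was read. Viability was expressed as percent of the on-plate vehicle control and analysed in Genedata Screener.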

MARIMO = tested on: MARIMO
Procedure, shortened: as §1

MOLM14 = tested on: MOLM14
Procedure, shortened: as §1

OCI-AML2 = tested on: OCI-AML2
Procedure, shortened: as §1

SMILES	cell viability (K562; SRSF2 genotype: SRSF2 P95H/wt)	cell viability (K562; SRSF2 genotype: SRSF2 wt/wt) [%]	cell viability (MARIMO; SRSF2 genotype: SRSF2 P95H/wt) [%]	cell viability (MARIMO; SRSF2 genotype: SRSF2 wt/wt) [%]	cell viability (MOLM14; SRSF2 genotype: SRSF2 P95H/wt) [%]	cell viability (MOLM14; SRSF2 genotype: SRSF2 wt/wt) [%]	cell viability (OCI-AML2; SRSF2 genotype: P95H/wt) [%]	cell viability (OCI-AML2; SRSF2 genotype: wt/wt) [%]
CC1(C)S[C@@H]2[C@H](NC(=O)[C@H](NC(=O)N3CCNC3=O)c3ccccc3)C(=O)N2[C@H]1C(=O)O [Azlocillin sodium salt]	90.4% and 87.6%	81.5	82.3	92.1	86.4	88.6	88	91.8
CCOc1ccc(Cc2cc([C@@H]3O[C@H](SC)[C@@H](O)[C@H](O)[C@H]3O)ccc2Cl)cc1 [Sotagliflozin (LX4211)]	84.2% and 86%	81.4	86.3	97.3	89.7	89.5	88.6	96.9
CC(C)c1cnn2c(NCc3ccccc3)cc(NCCCCCCN)nc12	86.8% and 99.7%	101	89.9	87.8	95.9	98.5	89.4	87.5
OCc1cc([C@@H](O)CNCCCCCCOCCOCc2c(Cl)cccc2Cl)ccc1O [Vilanterol Trifenate]	85% and 94.3%	87	79.5	86.2	72.8	82.9	73.9	76.3
Cc1cc(NS(=O)(=O)c2ccc(N)cc2)nc(C)n1 [sulfaisodimidine]	103%	112	106	101	106	106	112	102
O=c1cc(-c2ccc(O)cc2)oc2cc(O)cc(O)c12 [Apigenin]	102% and 96.4%	96	85.9	99.8	55.4	57.5	67.9	63.6
[I-].[K+] [Potassium iodide]	100% and 96%	100	107	105	106	100	102	112
Cc1ncc(NC(=O)c2cccc(C(F)(F)F)c2)cc1-c1cnc(OC2CCOCC2)c(N2CCOCC2)c1	61.6% and 73.4%	71.2	41.2	40.3	48.2	40.7	30.6	39
CNC(=O)c1ccc(-c2cnc3ncc(Cc4ccc5ncccc5c4)n3n2)cc1F	95% and 101%	102	107	115	103	110	111	110
CCNC(=O)CCC/C=C\C[C@@H]1[C@@H](/C=C/[C@@H](O)CCc2ccccc2)[C@H](O)C[C@@H]1O [Bimatoprost]	99.5% and 99.1%	96.8	95.4	98.3	98.4	98.3	105	98.8
Nc1ncc(-c2ccnc(Nc3ccncc3)n2)c(CC2CC2)n1	69% and 73.7%	74.2	69.8	66.9	44.8	43.8	43.3	45.2
CC(C)n1c(/C=C/C(O)CC(O)CC(=O)O)c(-c2ccc(F)cc2)c2ccccc21 (stereo not given) [Fluvastatin sodium (Lescol)]	80.8% and 90.5%	69.6	45.5	46.6	77.7	89.3	36.8	46.5
Clc1ccc(C(Cn2ccnc2)OCc2c(Cl)cccc2Cl)c(Cl)c1 (stereo not given) [Isoconazole nitrate (Travogen)]	73.3% and 76.4%	68.3	70.2	73.2	77.6	79.6	75.9	69.7
CC(NC(=O)Cc1cc(F)cc(F)c1)C(=O)NC1C(=O)N(C)c2ccccc2-c2ccccc21 (stereo not given)	101% and 102%	108	99.7	94.5	105	104	105	107
C=C(C)[C@@H]1CC[C@]2(C=O)CC[C@]3(C)[C@H](CC[C@@H]4[C@@]5(C)CC[C@H](O)C(C)(C)[C@@H]5CC[C@]43C)[C@@H]12 [Betulinicaldehyde]	101% and 97.2%	102	95.1	94.2	103	98	94.5	92
NC1=N[C@@]2(c3cc(NC(=O)c4ccc(F)cn4)ccc3F)COC[C@H]2CS1	94.7% and 91.1%	86.1	89.6	98.4	99.7	94.2	94.4	92.6
CCCC(CCC)C(=O)O [Divalproex sodium]	105% and 102%	103	101	111	105	105	93.3	108
CC(C)(CO)c1cc2cc(NC(=O)C3(c4ccc5c(c4)OC(F)(F)O5)CC3)c(F)cc2n1C[C@@H](O)CO	95.8% and 95.3%	87.5	92.7	109	91.5	91.7	95.7	96
CN(C)CCC(c1ccc(Br)cc1)c1ccccn1 (stereo not given) [Brompheniramine hydrogen maleate]	95.3% and 97.4%	91.3	86.2	90.7	101	98.8	112	109
C=CC(=O)Nc1cccc(Sc2nc(Nc3ccc(N4CCN(C)CC4)cc3)ncc2Cl)c1	12.7% and 13.8%	13.8	0.51	9.17	0.08	0.12	0.11	0.45

SMILES	cell viability (K562; SRSF2 genotype: SRSF2 P95H/wt)	cell viability (K562; SRSF2 genotype: SRSF2 wt/wt) [%]	cell viability (MARIMO; SRSF2 genotype: SRSF2 P95H/wt) [%]	cell viability (MARIMO; SRSF2 genotype: SRSF2 wt/wt) [%]	cell viability (MOLM14; SRSF2 genotype: SRSF2 P95H/wt) [%]	cell viability (MOLM14; SRSF2 genotype: SRSF2 wt/wt) [%]	cell viability (OCI-AML2; SRSF2 genotype: P95H/wt) [%]	cell viability (OCI-AML2; SRSF2 genotype: wt/wt) [%]
CCCCCCCCOC(=O)c1cc(O)c(O)c(O)c1 [Octyl gallate]	47.3% and 44.6%	58.7	32.3	51	48.4	28.9	52.9	56.1
CCCc1cc(-c2nc(-c3ccc(C)cc3)cs2)ccn1 [Fatostatin]	22.9% and 30.5%	39	46.2	36	51.6	35.5	34.2	35.4
COc1c(O)c(C)cc2c1C(=O)c1c(O)cccc1C2=O [Obtusifolin]	103% and 105%	107	109	105	111	105	98.6	92.6
O=C1c2c(O)cccc2C([C@@H]2O[C@H](CO)[C@@H](O)[C@H](O)[C@H]2O)c2cc(CO)cc(O)c21 (stereo not given in full) [Aloin (Barbaloin)]	105% and 104%	98.5	105	102	109	104	98.1	102
C[C@@H]1C(=O)O[C@H]2C[C@@]34[C@H]5C[C@@H](C(C)(C)C)[C@]36[C@@H](OC(=O)[C@@H]6O)O[C@@]4(C(=O)O5)[C@]21O [Ginkgolide A]	105% and 100%	97.8	101	106	105	103	106	95.5
CO[C@H]1C[C@@H]2CC[C@@H](C)[C@@](O)(O2)C(=O)C(=O)N2CCCC[C@H]2C(=O)O[C@H]([C@H](C)C[C@@H]2CC[C@@H](OCCO)[C@H](OC)C2)CC(=O)[C@H](C)/C=C(\C)[C@@H](O)[C@@H](OC)C(=O)[C@H](C)C[C@H](C)/C=C/C=C/C=C/1C [Everolimus (RAD001)]	59.9% and 63.6%	70.4	73.8	71.6	57.4	51.4	60	61.6
CC(=O)O[C@H]1C(=O)[C@@]2(C)[C@H]([C@H](OC(=O)c3ccccc3)[C@]3(O)C[C@H](OC(=O)[C@H](O)[C@@H](NC(=O)c4ccccc4)c4ccccc4)C(C)=C1C3(C)C)[C@]1(OC(C)=O)CO[C@@H]1C[C@@H]2O [Paclitaxel (Taxol)]	24.2% and 40.5%	35.7	7.78	4.98	9.66	2.55	7.7	12.1
CC(=O)OC1CCC2C3CCc4cc(O)ccc4C3CCC12C (stereo not given)	96.5% and 85%	90.6	85.8	98.9	96.9	96.2	87.7	96.1
Fc1ccc([C@@H]2CCNC[C@H]2COc2ccc3c(c2)OCO3)cc1 [Paroxetine mesylate]	34.1% and 53.1%	49.5	39	35.6	33.4	38.1	28.7	39.2
CN[C@@H](C)C(=O)N[C@H](C(=O)N1CCC[C@H]1C(=O)Nc1snnc1-c1ccccc1)C1CCCCC1	98.6% and 96.3%	97.7	101	105	89.6	104	102	123
O=C(Nc1cccc(Cl)c1)Nc1ncc(CCNc2ncnc3ccsc23)s1 [SNS-314 Mesylate]	63.5% and 68.5%	75.3	68.8	76.5	18.7	12.8	28.2	30.8
c1ccc(-c2nn3c(c2-c2ccnc4cc(OCCN5CCOCC5)ccc24)CCC3)nc1	104% and 111%	97.1	106	120	105	110	108	117
C[C@@H](O)[C@H]1C(=O)N2C(C(=O)O)=C(S[C@@H]3CN[C@H](CNS(N)(=O)=O)C3)[C@H](C)[C@H]12 [Doripenem Hydrate]	95.8% and 101%	94.1	94.6	101	103	97.5	96.4	99
O=C(Nc1cccc(C(F)(F)F)c1)c1cccc2cc(Oc3cc(CO)ncn3)ccc12	80.8% and 91.3%	87.8	101	121	86.9	98.6	90.7	96.3
CC(=O)O[C@]1(C(C)=O)CC[C@H]2[C@@H]3C[C@H](C)C4=CC(=O)CC[C@]4(C)[C@H]3CC[C@@]21C [Medroxyprogesterone acetate]	82.5% and 92.8%	94.7	104	73	112	102	98.5	87.5
CC(C)(C)c1cc(O)ccc1O	99.8% and 100%	93.8	21.6	0.51	48	54.4	37.9	29.7
Cc1nnc(NS(=O)(=O)c2ccc(N)cc2)s1 [Sulfamethizole (Proklar)]	109% and 97.9%	104	107	106	100	107	108	111
Cn1cnc(-c2cc3nccc(Oc4ccc(NC(=S)NC(=O)Cc5ccccc5)cc4F)c3s2)c1	80.4% and 84.1%	71.9	87.8	105	23.3	15.3	49.2	58.8
Cn1c(=O)c(Oc2ccc(F)cc2F)cc2cnc(NC(CCO)CCO)nc21	91.7% and 92.6%	90.4	98.9	97.2	92.2	99.8	96.2	92.2
S=c1[nH]cnc2nc[nH]c12 [Mercaptopurine (6-MP)]	58.5% and 51.3%	34.1	82.1	85.9	74.4	63.6	83.2	90

— the supplement of paper PMC10981050
